According to ChEMBL document CHEMBL3433997, “St. Jude Leishmania screening dataset” (2016):

The compounds below were run against Solute carrier family 2, facilitated glucose transporter member 1 (Homo sapiens) (UniProt P11166) (assay: ST_JUDE_LEISH: Cytotoxicity at 2uM final concentration against transgenic Leishmania Mexicana promastigotes LmGLUT1 that are glucose transport deficient and complemented with the human glucose transporter GLUT1. Activity is measured by DNA content using SYBR green in vitro).
Chain of Solute carrier family 2, facilitated glucose transporter member 1 (Homo sapiens) (P11166 whole entry): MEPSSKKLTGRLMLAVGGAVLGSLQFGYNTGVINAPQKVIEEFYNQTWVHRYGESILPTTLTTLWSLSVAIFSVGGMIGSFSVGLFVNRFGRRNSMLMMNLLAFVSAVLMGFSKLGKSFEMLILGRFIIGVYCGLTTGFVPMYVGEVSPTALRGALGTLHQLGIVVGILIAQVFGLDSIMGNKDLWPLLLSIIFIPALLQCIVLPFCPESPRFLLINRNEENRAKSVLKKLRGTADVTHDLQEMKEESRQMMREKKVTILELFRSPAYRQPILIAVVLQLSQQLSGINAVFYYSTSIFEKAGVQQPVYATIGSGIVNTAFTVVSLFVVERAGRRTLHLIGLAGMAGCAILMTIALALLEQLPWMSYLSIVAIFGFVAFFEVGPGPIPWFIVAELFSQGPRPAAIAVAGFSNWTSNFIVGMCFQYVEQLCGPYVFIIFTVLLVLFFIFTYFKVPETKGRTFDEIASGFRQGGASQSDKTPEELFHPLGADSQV
Type: functional
Compound `O=C(NCCN1CCCCC1)c1ccc(Nc2nccc(Nc3ccc(Oc4ccccc4)cc3)n2)cc1` has an inhibition of 7.53%. In the case of `CCOc1ccc(C(=O)N2CCOC(CCN3CCC(c4ccccc4)CC3)(c3ccc(Cl)c(Cl)c3)C2)cc1` (stereo not given), the inhibition is reported as 3.91%. For `CN(C)CCN(Cc1ccc(-c2ccc(CNCCc3ccccc3)cc2)nc1)C(=O)CCC1CCCC1`, the inhibition was 3.68%. `O=C(Nc1cccc(-c2ccc(-c3nc4cc(C(F)(F)F)ccc4[nH]3)cc2)c1)c1ccoc1` gave an inhibition of -0.21%. With `O=c1cc(NCCCNCc2cccc(OC(F)(F)C(F)F)c2)[nH]c2ccccc12` the inhibition was 6.11%. `Cc1cnc(NCC2CCCCC2)nc1N[C@@H](CC(C)C)C(=O)Nc1ccccc1` was tested, and the inhibition was 2.17%. Work on `Oc1ccc(CCNc2nc(NCCCOc3cc(CN4CCCCC4)ccc3F)nc(N3CCNCC3)n2)cc1` yielded an inhibition of 1.98%. `Nc1c(Cl)cc(C(O)CNCCCCCOCCc2ccc3occc3c2)cc1Cl` (stereo not given) showed an inhibition of 3.53%. `O=C(Nc1cccc(C(F)(F)F)c1)c1ccc(S(=O)(=O)NCC2CCCN(CC3CCCCC3)C2)cc1` (stereo not given) gave an inhibition of 1.23%. In the case of `CC(=O)Nc1cccc(/C=C/C(=O)N2CCC(N3CCCCC3)CC2)c1`, the inhibition is reported as 2.23%. `N#Cc1ccc(NC(=O)c2ccc(C(=O)NCCCCN3CCC(c4ccc5c(c4OCCOC4CCCCO4)CCCC5)CC3)cc2)cc1` (stereo not given) gave an inhibition of 0.68%. Compound `COc1ccc(CNC(=O)c2cnc3c(O)cccc3c2Nc2cccc(NC(=O)c3ccc(Cl)c(Cl)c3)c2)cc1` has an inhibition of 74.7%. Work on `COc1cc2c(cc1OC)C(c1ccc(Br)cc1)CN(C)CC2` (stereo not given) yielded an inhibition of 1.39%. Work on `CN(c1ccc(NC(=O)Nc2cccc(Cl)c2)cc1)c1ccnc(N)n1` yielded an inhibition of -0.39%. Compound `CCOC(=O)NCC(=O)Nc1cccc(-c2cccc(-c3nc4cccc(C)c4[nH]3)c2)c1` has an inhibition of 1.11%. With `CN1CCCN(c2ccnc3cc4c(cc23)N(C(=O)c2ccc(C(F)(F)F)cc2)CC4)CC1` the inhibition was 5.22%. Work on `COc1ccc2nccc([C@@H](O)CN3CCC(NCc4ccc5c(c4)oc(=S)n5C)CC3)c2c1` yielded an inhibition of 2.25%. Work on `COc1cccc(Nc2nnc(SCC(=O)NNC(=O)c3ccccn3)s2)c1` yielded an inhibition of 0.56%. `Cc1cccc(-c2ccc3c(c2)CC(NCc2cccc(-n4ccnc4)c2)C3)c1` (stereo not given) showed an inhibition of 31.8%. In the case of `Nc1nc2c(ncn2OC[C@H]2COP(=O)(O)CO2)c(=O)[nH]1`, the inhibition is reported as -2.05%. In the case of `N#Cc1cccc(C(=O)NC2CCN(CCCCCNC(=O)/C=C/c3ccc(Cl)c(Cl)c3)CC2)c1`, the inhibition is reported as 5.7%. `CN(C)CCCNc1ccnc2cc(Cl)ccc12` showed an inhibition of 1.15%. Work on `CN1CCc2cc(I)c(O)cc2C1Cc1ccccc1Cl` (stereo not given) yielded an inhibition of 1.98%. `CC(C)(C)OC(=O)N[C@@H](CS(=O)(=O)CCNC(=N)COCc1ccccc1)C(=O)OC(C)(C)C` gave an inhibition of 7.09%. For `COc1cccc(C(=O)NC(c2ccccc2OC)c2cc(Cl)c3cccnc3c2O)c1` (stereo not given), the inhibition was -1.87%. For `Cc1cccc(CNc2nc(C)cc(NCCC(=O)NCCOc3ccccc3)n2)c1`, the inhibition was 6.22%. `COc1ccc(CNC2CCN(c3ccc(NC(=O)c4cccc(Cl)c4)cc3)CC2)cc1OC` gave an inhibition of 2.25%. Compound `CC1(C)N=C(N)N=C(N)N1OCCCCON1C(N)=NC(N)=NC1(C)C` has an inhibition of 3.48%. In the case of `CCC(=O)Oc1ccc(NC(=O)c2cccc(OC)c2)cc1`, the inhibition is reported as 1.64%. `Cc1ccc(NC(=O)c2cccc(CN3CCCN(Cc4cccc(O)c4)CC3)c2)cc1C` gave an inhibition of 4.69%. In the case of `O=[N+]([O-])c1cccc(CNCC2CCN(Cc3ccc(Cl)c(Cl)c3)CC2)c1`, the inhibition is reported as 18.2%. `CCOc1cc(C(=O)Nc2cccnc2)ccc1-c1nc2cc(Cl)c(Cl)cc2[nH]1` gave an inhibition of 1.75%. For `COc1ccc(CNc2nc(NCCc3ccccc3)c3cc(OC)c(OC)cc3n2)cc1OC`, the inhibition was 3.4%. In the case of `Cc1ccc(O)cc1Nc1ccnc2cc(-c3csc(CNCCN4CCOCC4)n3)ccc12`, the inhibition is reported as 1.41%. `O=C(Nc1ccc(C(=O)OCC2CCCN3CCCCC23)cc1)c1ccc([N+](=O)[O-])cc1` (stereo not given) gave an inhibition of -1.57%. `CN1CCN(c2ccc(-c3cccc(NC(=O)c4cccc([N+](=O)[O-])c4)c3)nn2)CC1` gave an inhibition of 3.29%. For `Cc1ccc(NC(=O)c2ccnc(N3CCN(c4ccncc4)CC3)c2)cc1F`, the inhibition was 3.18%. For `O=C(N[C@@H](Cc1ccccc1)C(=O)NCCN1CCOCC1)c1ccc(O)c(-c2ccc(Cl)c(Cl)c2)c1`, the inhibition was 2.33%. Compound `CC(CNC(=O)c1cc2c(Cl)cc(Cl)cc2[nH]1)CNc1cc(=O)c2ccccc2[nH]1` (stereo not given) has an inhibition of -0.17%. `Nc1ccc2[nH]cc(C3CCN(CC4CCN(C(=O)/C=C/c5ccc(Cl)c(Cl)c5)CC4)CC3)c2n1` was tested, and the inhibition was 2.32%.

Each compound was assayed against Hexose transporter 1 (Plasmodium falciparum) (UniProt O97467) (assay: ST_JUDE_LEISH: Cytotoxicity at 2uM final concentration against transgenic Leishmania Mexicana promastigotes LmPfHT that are glucose transport deficient and complemented with the Plasmodium falciparum hexose transporter. Activity is measured by DNA content using SYBR green in vitro).
Type: functional
For `O=C(NCCN1CCCCC1)c1ccc(Nc2nccc(Nc3ccc(Oc4ccccc4)cc3)n2)cc1`, the inhibition was 8.31%. For `CCOc1ccc(C(=O)N2CCOC(CCN3CCC(c4ccccc4)CC3)(c3ccc(Cl)c(Cl)c3)C2)cc1` (stereo not given), the inhibition was 3.91%. `CN(C)CCN(Cc1ccc(-c2ccc(CNCCc3ccccc3)cc2)nc1)C(=O)CCC1CCCC1` was tested, and the inhibition was 6.87%. For `O=C(Nc1cccc(-c2ccc(-c3nc4cc(C(F)(F)F)ccc4[nH]3)cc2)c1)c1ccoc1`, the inhibition was 1.44%. `O=c1cc(NCCCNCc2cccc(OC(F)(F)C(F)F)c2)[nH]c2ccccc12` gave an inhibition of 7.27%. Work on `Cc1cnc(NCC2CCCCC2)nc1N[C@@H](CC(C)C)C(=O)Nc1ccccc1` yielded an inhibition of 1.5%. Work on `Oc1ccc(CCNc2nc(NCCCOc3cc(CN4CCCCC4)ccc3F)nc(N3CCNCC3)n2)cc1` yielded an inhibition of 4.72%. Compound `Nc1c(Cl)cc(C(O)CNCCCCCOCCc2ccc3occc3c2)cc1Cl` (stereo not given) has an inhibition of 3.64%. `O=C(Nc1cccc(C(F)(F)F)c1)c1ccc(S(=O)(=O)NCC2CCCN(CC3CCCCC3)C2)cc1` (stereo not given) gave an inhibition of 0.41%. `CC(=O)Nc1cccc(/C=C/C(=O)N2CCC(N3CCCCC3)CC2)c1` gave an inhibition of 1.03%. Compound `N#Cc1ccc(NC(=O)c2ccc(C(=O)NCCCCN3CCC(c4ccc5c(c4OCCOC4CCCCO4)CCCC5)CC3)cc2)cc1` (stereo not given) has an inhibition of 2.54%. `COc1ccc(CNC(=O)c2cnc3c(O)cccc3c2Nc2cccc(NC(=O)c3ccc(Cl)c(Cl)c3)c2)cc1` gave an inhibition of 78.8%. Work on `COc1cc2c(cc1OC)C(c1ccc(Br)cc1)CN(C)CC2` (stereo not given) yielded an inhibition of 4.21%. With `CN(c1ccc(NC(=O)Nc2cccc(Cl)c2)cc1)c1ccnc(N)n1` the inhibition was 1.34%. `CCOC(=O)NCC(=O)Nc1cccc(-c2cccc(-c3nc4cccc(C)c4[nH]3)c2)c1` showed an inhibition of 1.64%. Work on `CN1CCCN(c2ccnc3cc4c(cc23)N(C(=O)c2ccc(C(F)(F)F)cc2)CC4)CC1` yielded an inhibition of 5.41%. Work on `COc1ccc2nccc([C@@H](O)CN3CCC(NCc4ccc5c(c4)oc(=S)n5C)CC3)c2c1` yielded an inhibition of 5.5%. `COc1cccc(Nc2nnc(SCC(=O)NNC(=O)c3ccccn3)s2)c1` was tested, and the inhibition was 2.27%. `Cc1cccc(-c2ccc3c(c2)CC(NCc2cccc(-n4ccnc4)c2)C3)c1` (stereo not given) was tested, and the inhibition was 41.4%. `Nc1nc2c(ncn2OC[C@H]2COP(=O)(O)CO2)c(=O)[nH]1` was tested, and the inhibition was 0.55%. Compound `N#Cc1cccc(C(=O)NC2CCN(CCCCCNC(=O)/C=C/c3ccc(Cl)c(Cl)c3)CC2)c1` has an inhibition of 5.26%. Work on `CN(C)CCCNc1ccnc2cc(Cl)ccc12` yielded an inhibition of 0.62%. For `CN1CCc2cc(I)c(O)cc2C1Cc1ccccc1Cl` (stereo not given), the inhibition was 3.88%. In the case of `CC(C)(C)OC(=O)N[C@@H](CS(=O)(=O)CCNC(=N)COCc1ccccc1)C(=O)OC(C)(C)C`, the inhibition is reported as 6.29%. `COc1cccc(C(=O)NC(c2ccccc2OC)c2cc(Cl)c3cccnc3c2O)c1` (stereo not given) gave an inhibition of -2.45%. `Cc1cccc(CNc2nc(C)cc(NCCC(=O)NCCOc3ccccc3)n2)c1` showed an inhibition of 3.29%. Work on `COc1ccc(CNC2CCN(c3ccc(NC(=O)c4cccc(Cl)c4)cc3)CC2)cc1OC` yielded an inhibition of 1.47%. With `CC1(C)N=C(N)N=C(N)N1OCCCCON1C(N)=NC(N)=NC1(C)C` the inhibition was 3.55%. With `CCC(=O)Oc1ccc(NC(=O)c2cccc(OC)c2)cc1` the inhibition was 1.17%. With `Cc1ccc(NC(=O)c2cccc(CN3CCCN(Cc4cccc(O)c4)CC3)c2)cc1C` the inhibition was 3.38%. `O=[N+]([O-])c1cccc(CNCC2CCN(Cc3ccc(Cl)c(Cl)c3)CC2)c1` showed an inhibition of 9.74%. In the case of `CCOc1cc(C(=O)Nc2cccnc2)ccc1-c1nc2cc(Cl)c(Cl)cc2[nH]1`, the inhibition is reported as 0.16%. Compound `COc1ccc(CNc2nc(NCCc3ccccc3)c3cc(OC)c(OC)cc3n2)cc1OC` has an inhibition of 3.46%. Work on `Cc1ccc(O)cc1Nc1ccnc2cc(-c3csc(CNCCN4CCOCC4)n3)ccc12` yielded an inhibition of 0.86%. For `O=C(Nc1ccc(C(=O)OCC2CCCN3CCCCC23)cc1)c1ccc([N+](=O)[O-])cc1` (stereo not given), the inhibition was 0.57%. With `CN1CCN(c2ccc(-c3cccc(NC(=O)c4cccc([N+](=O)[O-])c4)c3)nn2)CC1` the inhibition was 1.6%. Compound `Cc1ccc(NC(=O)c2ccnc(N3CCN(c4ccncc4)CC3)c2)cc1F` has an inhibition of 4.4%. For `O=C(N[C@@H](Cc1ccccc1)C(=O)NCCN1CCOCC1)c1ccc(O)c(-c2ccc(Cl)c(Cl)c2)c1`, the inhibition was 2.47%. For `CC(CNC(=O)c1cc2c(Cl)cc(Cl)cc2[nH]1)CNc1cc(=O)c2ccccc2[nH]1` (stereo not given), the inhibition was 1.37%. In the case of `Nc1ccc2[nH]cc(C3CCN(CC4CCN(C(=O)/C=C/c5ccc(Cl)c(Cl)c5)CC4)CC3)c2n1`, the inhibition is reported as 1.93%.
